Assay results published in PubChem BioAssay (NCATS).
Results filed as inconclusive are left out. A number with no mark means an inactive call. The source made the active and inactive calls. The call rests on the fitted dose curve; in most records, active means well fitted curve in the direction sought with a large enough effect; inconclusive means small, poorly fitted or top-dose-only effect, or another doubt; inactive means no such curve, though single readings can be large; an effect the other way counts as inactive or inconclusive.

Assay: qHTS of pediatric cancer cell lines to identify multiple opportunities for drug repurposing: Confirmatory screen for OHS-50 cells (AID 1347128);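 further: compound exposure lasted 48 h at 37 degrees C; nearly all actives have a fitted effect of over 55% in size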; on activity change, negative = cytotoxic: on the % scale 0 is the no-effect control and ±100 the full control effect
Details: OHS-50 osteosarcoma cells viability; series mostly up to 45.9 µM; activity change, negative = cytotoxic: at the top concentration
In short: (§1)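 Cells (500-1,000/well) rested 5 h, then received compounds for 48 h; metabolically active cells were measured by CellTiter-Glo luminescence. Final concentrations spanned up to 46 µM (MIPE, 11-point) or 0.59 nM-46 µM (NPC, 8-point) in primary screens, 11-point in follow-ups.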
Potency means the concentration at half of the fitted maximal effect.

| Structure (SMILES) | activity change, negative = cytotoxic | Potency |
| --- | --- | --- |
| CS(=O)(=O)Nc1ccc([N+](=O)[O-])cc1Oc1ccccc1 | -1.07% | – |
| CC(C)Cc1ccc(C(C)C(=O)O)cc1 (stereo not drawn) | 7.41% | – |
| CCCCc1oc2ccccc2c1C(=O)c1cc(I)c(OCCN(CC)CC)c(I)c1 | – | 44.7 µM (active) |
| COC(=O)Nc1nc2ccc(C(=O)c3cccs3)cc2[nH]1 | – | 0.208 µM (active) |
| Clc1ccc(C(c2ccccc2Cl)C(Cl)Cl)cc1 (stereo not drawn) | -8.97% | – |
| NC12CC3CC(CC(C3)C1)C2 | 7.41% | – |
| NC(=O)NO | -11.1% | – |
| CC[C@@]1(O)C(=O)OCc2c1cc1n(c2=O)Cc2cc3c(CN(C)C)c(O)ccc3nc2-1 | – | 0.329 µM (active) |
| O=C(Nc1ccc([N+](=O)[O-])cc1Cl)c1cc(Cl)ccc1O | – | 1.62 µM (active) |
| CN(Cc1cnc2nc(N)nc(N)c2n1)c1ccc(C(=O)N[C@@H](CCC(=O)O)C(=O)O)cc1 | – | 0.0131 µM (active) |
| O=C1c2c(O)ccc(O)c2C(=O)c2c(NCCNCCO)ccc(NCCNCCO)c21 | – | 2.33 µM (active) |
| CCC1(c2ccccc2)C(=O)NCNC1=O | -4.7% | – |

Assay: qHTS of pediatric cancer cell lines to identify multiple opportunities for drug repurposing: Confirmatory screen for SK-N-SH cells (AID 1347129);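 further: cells exposed to compound for 48 h before viability read; nearly all actives have a fitted effect of over 60% in size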;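 on activity change, negative = cytotoxic: plate controls were DMSO for no effect and bortezomib control for full effect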
Details: SK-N-SH neuroblastoma cell viability; series mostly up to 46.1 µM; activity change, negative = cytotoxic: at the top concentration
In short: as §1

| Structure (SMILES) | activity change, negative = cytotoxic | Potency |
| --- | --- | --- |
| COc1cc2c(c(OC)c1OC)-c1ccc(OC)c(=O)cc1[C@@H](NC(C)=O)CC2 | 10.8% [at 369 µM] | – |
| CS(=O)(=O)CCNCc1ccc(-c2ccc3ncnc(Nc4ccc(OCc5cccc(F)c5)c(Cl)c4)c3c2)o1 | – | 23.5 µM (active) |
| CC(C)Cc1ccc(C(C)C(=O)O)cc1 (stereo not drawn) | -7.93% | – |
| CCCCc1oc2ccccc2c1C(=O)c1cc(I)c(OCCN(CC)CC)c(I)c1 | – | 56.2 µM (active) |
| Clc1ccc(C(c2ccccc2Cl)C(Cl)Cl)cc1 (stereo not drawn) | 3.87% | – |
| NC12CC3CC(CC(C3)C1)C2 | 3.14% | – |
| CN1CCN(CCCN2c3ccccc3Sc3ccc(Cl)cc32)CC1 | – | 20.9 µM (active) |
| CC[C@@]1(O)C(=O)OCc2c1cc1n(c2=O)Cc2cc3c(CN(C)C)c(O)ccc3nc2-1 | – | 6.62 µM (active) |
| O=C(Nc1ccc([N+](=O)[O-])cc1Cl)c1cc(Cl)ccc1O | – | 3.23 µM (active) |
| CC(C)NCC(O)c1ccc(O)c(O)c1 (stereo not drawn) | -18.1% | – |
| CC(C)C(=O)Nc1ccc([N+](=O)[O-])c(C(F)(F)F)c1 | -6.9% | – |
| CN(Cc1cnc2nc(N)nc(N)c2n1)c1ccc(C(=O)N[C@@H](CCC(=O)O)C(=O)O)cc1 | -6.69% | – |
| CC(CCc1ccc(O)cc1)NCCc1ccc(O)c(O)c1 (stereo not drawn) | -1.53% | – |
| O=C1c2c(O)ccc(O)c2C(=O)c2c(NCCNCCO)ccc(NCCNCCO)c21 | – | 0.526 µM (active) |
| CCC1(c2ccccc2)C(=O)NCNC1=O | 2.83% | – |
| Clc1ccc2nsnc2c1NC1=NCCN1 | -0.721% | – |
